Compound activity: PubChem, The Scripps Research Institute Molecular Screening Center
A selection: hits, their analogues and other compounds. The true share with any hit is near 2.9%.
PAFAH1B3 FP inh – PAFAH1B3 enzyme inhibitors, primary screen, biochemical, fluorescence polarization, human; AID 492972, 2010; recombinant PAFAH1B3, FP-rhodamine probe; Platelet-activating factor acetylhydrolase IB subunit alpha1 (Homo sapiens), Q15102; inhibition, % at 3.39 µM; 340,000 compounds, 0.28% hits;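 active means inhibition above the screen-wide average of all tested compounds plus 3 SD, cut at about 25% in these data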;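 further: 0% = enzyme with DMSO only and 100% = wells lacking PAFAH1B3 protein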
pPAFAH inh – pPAFAH enzyme inhibitors, primary screen, biochemical, fluorescence polarization, human; AID 463082, 2010; 330,000 compounds, 1.5% hits; inhibition, % at 3.39 µM; recombinant pPAFAH, FP-rhodamine probe fluorescence polarization; Platelet-activating factor acetylhydrolase (Homo sapiens), Q13093;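 active means inhibition above the mean inhibition across the screen plus 3 SD, cut at about 25% in these data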;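 further: inhibitors block binding of the rhodamine activity-based probe so polarization drops; 0% = enzyme with DMSO and 100% = wells lacking pPAFAH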
PAFAH1B2 FP inh – PAFAH1B2 enzyme inhibitors, primary screen, biochemical, fluorescence polarization, human; 340,000 compounds, 1.2% hits; inhibition, % at 3.39 µM; AID 492953, 2010; recombinant PAFAH1B2, FP-rhodamine activity probe;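 active means inhibition above the mean of all tested compounds plus 3 SD, cut at about 24% in these data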;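 further: 0% = enzyme with DMSO and 100% = wells lacking PAFAH1B2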
Target sequence (P68402 whole entry, looked up): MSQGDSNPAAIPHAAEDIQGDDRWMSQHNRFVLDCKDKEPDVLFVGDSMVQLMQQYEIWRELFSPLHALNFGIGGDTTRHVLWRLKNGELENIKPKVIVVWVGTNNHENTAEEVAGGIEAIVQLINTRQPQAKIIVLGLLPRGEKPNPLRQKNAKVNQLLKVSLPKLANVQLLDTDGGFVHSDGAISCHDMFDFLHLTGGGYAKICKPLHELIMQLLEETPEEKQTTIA
PME-1 primary – PME-1 inhibitors via competitive probe labeling, primary screen, biochemical, fluorescence polarization, FP-Rh probe, HTS; Protein phosphatase methylesterase 1 (Homo sapiens), Q9Y570; recombinant PME-1; inhibition, % at 5.9 µM; 320,000 compounds, 0.53% hits; AID 2130, 2009;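 active means inhibition above the campaign mean of all compounds plus 3 SD, cut at about 26% in these data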;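 further: competitive labeling of PME-1 active site by serine hydrolase directed probe; 0% = PME-1 with DMSO and 100% = wells lacking PME-1 enzyme; inhibitors block probe labeling so polarization falls and inhibition rises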
Target sequence (Q9Y570 whole entry, looked up): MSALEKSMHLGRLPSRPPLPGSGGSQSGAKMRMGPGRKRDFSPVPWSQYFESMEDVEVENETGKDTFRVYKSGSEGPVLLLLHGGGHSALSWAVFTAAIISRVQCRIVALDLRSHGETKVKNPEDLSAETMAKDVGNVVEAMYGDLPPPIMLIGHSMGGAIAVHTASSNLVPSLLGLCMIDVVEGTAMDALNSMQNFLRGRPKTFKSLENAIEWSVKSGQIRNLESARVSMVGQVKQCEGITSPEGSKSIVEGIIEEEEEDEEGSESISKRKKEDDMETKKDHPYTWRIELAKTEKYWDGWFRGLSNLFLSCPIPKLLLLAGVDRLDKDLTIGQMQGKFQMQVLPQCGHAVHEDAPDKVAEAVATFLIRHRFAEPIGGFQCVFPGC
Fam108B counter – mouse Fam108B serine hydrolase inhibitors, primary screen, counter-screen for RBBP9 inhibitor project, biochemical, fluorescence polarization; 300,000 compounds, 0.33% hits; recombinant Fam108B, FP-Rh probe fluorescence polarization; inhibition, % at 9.51 µM;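 active means inhibition above the screen mean inhibition plus 3 SD, computed separately per campaign, cut at about 18% in these data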;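 further: inhibitors lower polarization as less probe binds the enzyme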
PAFAH2 inh – PAFAH2 enzyme inhibitors, primary screen, biochemical, fluorescence polarization, human; Platelet-activating factor acetylhydrolase 2, cytoplasmic (Homo sapiens), Q99487; recombinant PAFAH2, FP-rhodamine activity probe; inhibition, % at 3.39 µM; 340,000 compounds, 0.99% hits;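 active means inhibition above the mean over all tested compounds plus 3 SD, cut at about 30% in these data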;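 further: inhibitors block probe labeling of enzyme so polarization drops; 0% = enzyme with DMSO and 100% = wells lacking PAFAH2 protein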
* = called active by the depositor; / = no result given.

SMILES	PAFAH1B3 FP inh	pPAFAH inh	PAFAH1B2 FP inh	PME-1 primary	Fam108B counter	PAFAH2 inh
COc1cc(/C=C2\C(=O)N(c3ccc(NC(C)=O)cc3)N=C2c2ccccc2)ccc1O	0.5	8.4	3.9	-10.3	-1.1	4.1
NC(=O)c1c(NC(=O)c2ccco2)sc2c1CCC2	3.7	6.9	-1.6	-2.5	-5.0	-2.9
O=C(COC(=O)c1cc(Br)ccc1O)Nc1ccc2c(c1)OCCO2	10.4	3.3	1.9	-1.4	-4.2	3.6
CC(OC(=O)c1ccccc1C(=O)N(C)c1ccccc1)C(=O)Nc1ccccc1[N+](=O)[O-] (stereo not given)	4.8	-0.4	-1.9	4.1	0.3	6.3
O=C(CSc1nc2ccccc2o1)c1cc2ccccc2oc1=O	7.4	25.6*	3.7	-2.8	5.2	-3.0
COc1ccc(OC)c(/C=N/c2oc(-c3ccco3)c(-c3ccco3)c2C#N)c1	4.9	29.6*	4.8	7.9	2.3	11.1
O=C1C=C(NCCc2cc(Br)c(O)c(Br)c2)C(=O)c2ncccc21	68.3*	/	28.1*	/	/	37.0*
COc1ccc(C(=NNc2ccccc2C(=O)O)c2ccc(OC)cc2)cc1	11.8	33.2*	6.5	1.3	8.2	18.7
O=S(=O)(O)c1cc(O)c2cc(Nc3ccccc3)ccc2c1	43.2*	/	26.0*	/	/	41.6*
COC(C/C=C\C(=O)COCc1ccccc1)OC	/	25.2*	/	-5.0	-0.8	/
CCC1Nc2ncnc(N3CCc4ccccc4C3)c2N(Cc2ccc(Cl)cc2)C1=O (stereo not given)	-6.7	6.0	26.3*	/	/	1.9
O=C(O/N=C1/CCCc2occc21)c1ccccc1	5.2	5.6	-1.0	-2.2	6.0	18.2
COc1ccc(S(=O)(=O)Nc2ccc3c(c2)CC(=O)N([C@@H](C)CO)C[C@@H](C)[C@@H](CN(C)Cc2ccccc2)O3)cc1	6.9	10.8	37.6*	/	/	2.6
COc1ccc(-c2nc(-c3ccccc3)c(-c3cc([N+](=O)[O-])ccc3C)[nH]2)cc1OC	12.4	5.4	-2.3	1.9	15.0	5.2
O=C(NCCc1ccc(Cl)cc1)C(=O)c1c[nH]c2ccccc12	-7.2	9.2	27.5*	-6.9	-1.1	-14.3
O=C(O)c1ccc(CSc2nnnn2-c2ccc(F)cc2)cc1	5.3	1.6	-0.1	1.9	-7.5	5.6
COc1ccc(C(=O)C2CCCN(C3Cc4ccccc4C3)C2)c(OC)c1 (stereo not given)	5.6	5.0	-0.8	-4.7	-0.7	8.3
CC(OC(=O)c1cccc(-n2cnnn2)c1)C(=O)NC1(C#N)CCCCC1 (stereo not given)	0.9	1.7	0.0	-1.5	/	-4.4
C/C(=N\NC(=O)c1cccs1)c1ccc2c(c1)OCO2	/	28.3*	/	2.3	-2.4	/
CC1CCc2c(sc(NS(=O)(=O)c3ccccc3)c2C(=O)OC(C)C)C1 (stereo not given)	-2.5	25.2*	3.0	4.4	3.7	6.0
FC(F)(F)c1cccc(Cc2noc(CN(Cc3ccccn3)CC3CCCO3)n2)c1 (stereo not given)	2.3	32.5*	3.5	1.9	1.5	-6.8
Cc1ccc(Cl)cc1NS(=O)(=O)Cc1ccccc1	1.2	30.5*	3.4	5.6	2.7	5.8
O=C(NC1CCc2ccccc21)c1cc(COc2cncc(Cl)c2)on1 (stereo not given)	2.1	1.7	1.9	3.0	1.3	0.6
O=C(/C=C/c1ccccc1[N+](=O)[O-])OCC(=O)c1ccccc1	1.5	25.3*	4.5	7.3	4.5	29.2
C=CC(C)(C)c1c2occc2c(O)c2ccc(=O)oc12	-3.2	2.2	9.0	/	/	0.9
SMILES	PAFAH1B3 FP inh	pPAFAH inh	PAFAH1B2 FP inh	PME-1 primary	Fam108B counter	PAFAH2 inh
O=[N+]([O-])c1cc(Cl)c2cccnc2c1O	8.2	6.8	-5.3	-0.6	6.3	4.8
Nc1cc(C(=O)OCC(=O)NCC2CCCO2)ccc1Cl (stereo not given)	-2.8	1.9	-3.3	-2.9	0.3	19.2
CN(Cc1ccc(F)cc1)C(=O)c1cccc(S(=O)(=O)NCc2ccccc2)c1	4.8	6.7	24.9*	4.4	3.5	-3.6
N#C/C(=C\c1cc2c(cc1Br)OCO2)c1ccc(C(=O)O)cc1	5.9	-4.8	32.5*	4.5	7.5	5.5
O=C(CCc1ccccc1)NNC(=O)Cc1ccc(Cl)cc1	8.8	9.1	24.6*	-1.0	1.2	12.7
Cc1ccc(S(=O)(=O)N(C)CC(=O)NNC(=O)CCNS(=O)(=O)c2cccc(C)c2)cc1	4.3	4.6	2.4	/	/	6.8
O=C(/C=C/c1ccc([N+](=O)[O-])cc1)c1ccco1	2.0	3.5	2.9	2.7	0.7	-4.6
COc1ccc(C2=NN(CN3C(=O)C(=O)c4ccccc43)C(c3cccc([N+](=O)[O-])c3)C2)cc1 (stereo not given)	2.9	-0.1	5.1	5.5	-3.2	3.1
CCOc1ccc(C(=O)N/N=C/c2ccc(-c3ccc(S(=O)(=O)Nc4ncccn4)cc3)o2)cc1	-6.7	10.6	3.0	-6.5	-3.0	7.9
CC(C)C(=O)O/N=C1\CCS(=O)(=O)c2sccc21	1.3	3.5	-2.5	2.0	1.6	21.4
CN1CCN(CC/C=C2/c3ccccc3Sc3ccc(S(=O)(=O)N(C)C)cc32)CC1	5.9	24.9*	0.3	-0.3	3.8	10.1
Cc1c(C(=O)N2CCCCCC2)c(S(=O)(=O)NCc2ccccc2Cl)c(C)n1C	-2.4	2.3	-0.5	4.7	3.1	-0.5
O=C(C=C1SCCS1)/C=C/c1ccco1	7.5	24.6*	3.6	0.8	3.4	8.1
CCCCCCc1cc2cc(S(=O)(=O)c3ccc(F)c(Cl)c3)c(=O)oc2cc1O	2.7	33.0*	0.8	6.3	7.9	25.8
Oc1ccccc1-c1cc(C(F)(F)C(F)F)[nH]n1	6.1	15.5	0.7	0.8	-0.1	-0.5
Cc1onc(-c2ccccc2)c1C(=O)NNC(=S)NC(=O)c1ccc2c(c1)OCO2	1.2	3.7	5.1	-0.6	-0.8	3.1
C#CCn1c(CCNC(=O)c2ccco2)nc2ccccc21	4.2	-2.7	0.9	0.2	-1.3	2.2
O=C(O)c1ccccc1Nc1ccnc(C(F)(F)F)c1	1.9	1.4	1.6	1.2	-2.5	-3.2
Cc1ccc(C(=O)c2coc3ccc(O)c(Cl)c23)cc1	7.1	3.4	0.9	-0.1	-2.4	10.5
CCOC(=O)C1CCN(C(=O)COC(=O)CN(C)S(=O)(=O)c2ccc(NC(C)=O)cc2)CC1	14.7	5.5	2.0	4.6	-1.8	5.9
Cc1ccc(Cl)cc1N1CCN(C(=O)Cc2c(C(=O)O)[nH]c3ccc(Cl)cc23)CC1	0.3	10.9	4.8	6.1	-10.2	2.6
CCOC(=O)C1CCN(c2cc3c(cc2NC(=O)c2ccccc2OCC)n(C)c(=O)n3C)CC1	4.7	31.2*	6.8	11.8	3.4	12.6
